# Source: PubChem BioAssay (NCATS)
# The source made the active and inactive calls. The call rests on the fitted dose curve; in most records, active means well fitted curve in the direction sought with a large enough effect; inactive means no such curve, though single readings can be large or run the other way.
# Assay: qHTS for small molecule inhibitors of Yes1 kinase: Counter Assay (AID 686950);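 further: no kinase present so only ADP-Glo detection of a fixed ADP amount is tested; luminescence from ADP-Glo reporting ADP in a fixed ATP and ADP mixture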
# Conditions: series mostly up to 76.9 µM
# Outline: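 Enzyme-free ADP-Glo interference check: compounds were preincubated 20 min in buffer, then an ATP/ADP mix (0.08 mM ATP, 0.02 mM ADP final) was added for 60 min at room temperature before two-step ADP-Glo luminescence detection.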
row,Compound,outcome
1,CCCc1nc2c(C)cc(-c3nc4ccccc4n3C)cc2n1Cc1ccc(-c2ccccc2C(=O)O)cc1,inactive
2,COc1cc2c(cc1OC)CN(CCc1ccc(NC(=O)c3cccc4c(=O)c5cccc(OC)c5[nH]c34)cc1)CC2,inactive
3,CS(=O)(=O)c1cccc(CNc2nc(Nc3ccc4c(c3)CCC(=O)N4)ncc2C(F)(F)F)c1,inactive
4,CCn1c(-c2nonc2N)nc2c(C#CC(C)(C)O)ncc(OC[C@H]3CCCNC3)c21,inactive
5,Cc1cc(C=c2sc3nc4ccccc4n3c2=O)c(C)n1-c1ccccc1,inactive
6,Cc1c(CCOc2ccc(C(=O)O)cc2)c2cc(Cl)ccc2n1C(c1ccccc1)c1ccccc1,inactive
7,CC1(C)Cc2c(-c3ccccc3)c(-c3ccc(Cl)cc3)c(CC(=O)O)n2C1,inactive
8,O=C1[C@H](Cc2ccc(O)cc2)N2C(=O)CCN(C(=O)NCc3ccccc3)[C@H]2CN1Cc1cccc2ccccc12,inactive
9,NC(=O)c1ccc(-c2nc(-c3ccc4c(c3)OCCO4)c(-c3ccccn3)[nH]2)cc1,inactive
10,O=C(Nc1ccc(F)c(C(F)(F)F)c1)Nc1nnc(-c2ccncc2)s1,inactive
11,CC[C@@H](C)[C@H](NC(=O)[C@H](CC1CCCCC1)NC(=O)c1ccno1)C(=O)N1CCC2(CCc3ccccc32)CC1,inactive
12,CCOc1ccn(-c2ccc(F)cc2)c(=O)c1C(=O)Nc1ccc(Oc2ccnc(N)c2Cl)c(F)c1,inactive
13,CN(C)c1ccc(Nc2nc(N)n(C(=O)c3c(F)cccc3F)n2)cc1,inactive
14,C[C@H](NC(=O)Cc1cc(F)cc(F)c1)C(=O)N[C@@H]1C(=O)N(C)c2ccccc2-c2ccccc21,inactive
15,Clc1ccc(Nc2nnc(Cc3ccncc3)c3ccccc23)cc1,inactive
16,CCC(=O)N[C@H]1CC[C@H](C(=O)N(C)c2ccc(-c3nc4ccccc4o3)cc2)C1,inactive
17,COc1ccc(CCN2CCN(CCCc3ccccc3)CC2)cc1OC,inactive
18,CN([C@@H](Cc1ccc(OS(=O)(=O)c2cccc3cnccc23)cc1)C(=O)N1CCN(c2ccccc2)CC1)S(=O)(=O)c1cccc2cnccc12,inactive

row,Compound,outcome
1,C[C@@H]1C[C@H]2[C@@H]3CCC4=CC(=O)C=C[C@]4(C)C3(F)[C@@H](O)C[C@]2(C)[C@@]1(O)C(=O)CO (stereo partly specified),inactive
2,N#Cc1ccc(C(c2ccc(C#N)cc2)n2cncn2)cc1,inactive
3,Cn1cnc2c(F)c(Nc3ccc(Br)cc3Cl)c(C(=O)NOCCO)cc21,inactive
4,COc1ccccc1-c1cccc(-c2c(O)c3cc(C#N)c(Cl)cc3[nH]c2=O)c1,inactive
5,Nc1nc2[nH]cc(CCc3ccc(C(=O)N[C@@H](CCC(=O)O)C(=O)O)cc3)c2c(=O)[nH]1,inactive
6,CC(=O)NC(C)c1ccc(Oc2ccc(OC(C)C)cc2)cc1 (stereo unspecified),inactive
7,COCCNCCCn1c(C(=O)CF)c(-c2ccc(C)cc2)c2c(N)ncnc21,inactive
8,COc1ccc(CC2=NN3C([C@@H](CCc4ccccc4)[C@@H](C)O)=NC(C)C3C(=O)N2)cc1OC (stereo partly specified),inactive
9,CC(c1cc2ccccc2s1)N(O)C(N)=O (stereo unspecified),inactive
10,CS(=O)(=O)Oc1ccc2c(NC(N)=O)c(C(=O)c3ccc(Cl)cc3Cl)oc2c1,inactive
11,OC[C@H](Cc1ccccc1)Nc1nc(Oc2ccc3c(c2)CCC3)nc2c1ncn2Cc1ccc(-c2ccccc2)cc1,inactive
12,COc1ccc(COc2cc3oc(=O)c4cc(C(C)O)ccc4c3cc2OC)cc1 (stereo unspecified),inactive
13,COc1ccc2c3n(c(=NC(=O)c4cccnc4)nc2c1OC)CCN3,inactive
14,Cc1csc(NC(=O)c2sc3nc4c(c(C(F)(F)F)c3c2N)CCC4)n1,inactive
15,N#CC[C@H](C1CCCC1)n1cc(-c2ncnc3[nH]ccc23)cn1,inactive
16,CC[C@H](Nc1ncnc2nc[nH]c12)c1nc2cccc(F)c2c(=O)n1-c1ccccc1,inactive
17,O=C(O)c1ccc(-c2c[nH]c3ccc(-c4ccccc4)cc23)cc1C1CCCC1,inactive
18,CCc1cncnc1N1CCN(Cc2nc3ccc(C(F)(F)F)cc3[nH]2)CC1,inactive
